Measured values: PubChem BioAssay AID624117 (National Center for Advancing Translational Sciences (NCATS), 2012)
Results filed as inconclusive are left out. Calls of active or inactive are those of the source. Calls come from the whole dose curve; as a rule, active = well fitted curve in the direction sought with a large enough effect; inconclusive = small, poorly fitted or top-dose-only effect, or another doubt; inactive = no such curve, though single readings can be large or run the other way.

Assay: qHTS Assay for Rab9 Promoter Activators: Hit Validation Using Renilla Luciferase Read-Out
Settings: Huh7 NPC1 promoter Renilla luciferase reporter, 24 h; series mostly up to 76.9 µM
In short: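 Huh7 cells stably carrying NPC promoter-luciferase, 1,500 cells/well, exposed to compound for 24 h at 37 deg C. Luminescence read 10 min after […] addition; validation of firefly-read primary hits.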

Potency, inactive:
Cc1nc2sc(C(=O)OC(C)C)c(N)c2c(C)c1C, NNC(=O)c1cccc(S(=O)(=O)Nc2cc(Cl)ccc2Cl)c1, COc1ccc(C)cc1N(C(=O)CNC(=O)c1ccco1)C(C(=O)NC1CCCC1)c1cccnc1 (centres undefined), CCc1cc(C(=O)Nc2ccccc2)cs1, COCC1CCN(C(=O)c2ccc3oc(Cc4ccccc4)nc3c2)C1 (centres undefined), Cc1ccc(N(O)C(=O)NCCCCNC(=O)N(O)c2ccc(C)cc2)cc1, Cc1ccccc1NC(=O)CSc1ccc(-c2cccnc2)nn1, CN(C)C(=O)[C@H]1C[C@H]1[C@@H](O)[C@H](CO)NC(=O)[C@H](COCc1ccccc1)NC(=O)OC(C)(C)C, CC(=O)Nc1ccc(-c2csc(Nc3ncccn3)n2)cc1, COc1ccc(NC(=O)CN(C)C(=O)c2ccc(=O)[nH]c2)cc1, NC(=O)COC(=O)c1ccc2noc(-c3ccccc3)c2c1, NCCOc1ccccc1-c1ccccc1, COc1ccc(NC(=S)NNC(=O)c2cccs2)cc1, CC1CC(C)CN(CC(=O)N2CCOCC2)C1 (centres undefined), CCN(C(=O)COC(=O)c1ccc(C=O)cc1)c1c(N)n(Cc2ccccc2)c(=O)[nH]c1=O, COC(=O)CSc1nc2cc3c(cc2cc1C#N)OCO3, CCOC(=O)CSc1nc2cc3c(cc2cc1C#N)OCO3, CCN(CC(=O)N(CC(C)C)c1c(N)n(CC(C)C)c(=O)[nH]c1=O)Cc1nc2ccccc2c(=O)[nH]1, NC(=O)C1(NC(=O)[C@@H]2CC3(CC(c4cccc(NC(=O)[C@@H]5CCC(=O)N5)c4)=NO3)CN2C(=O)c2ccccc2)CC1 (some centres undefined), CCC(=O)NC(=S)Nc1ccc(N2CCOCC2)cc1, CC(=O)c1cccc(NC(=O)N2CCOCC2)c1, COCCNC(=O)Cn1nc(-c2ccccc2)c2ccccc2c1=O, CCOC(=O)CSc1nc2cc(C)ccc2cc1C#N, O=C(CCCOc1ccc(Cl)cc1)N1CCCCC1, CNC(=O)Cn1nc(C)c2ccccc2c1=O, Cc1csc(NC(=O)CSc2nnc(-c3ccncc3)o2)n1, CC(=O)Nc1nnc(SCC(=O)NCCOc2ccccc2)s1, Cc1ccc(NC(=O)c2ncc(Cl)c(Cl)c2Cl)cc1C, O=[N+]([O-])c1cnccc1Nc1ccc(F)cc1, Cc1ccc(C)c(Nc2cc(C)nc3ncnn23)c1, CCOc1cc(C2C(C#N)=C(N)Oc3n[nH]c(C)c32)ccc1OCCN1CCOCC1 (centres undefined), C=CCn1c(C)nnc1SCC(=O)Nc1nccs1, COc1ccc(/C=C\C(=O)c2c(O)ccc3c(C)cc(=O)oc23)cc1OC, O=C(CSc1nnc(-c2ccccc2)o1)Nc1ccccc1F, N#CC/C(N)=N/NC(=O)CCCNc1ncc(C(F)(F)F)cc1Cl, O=C(NCCc1c[nH]c2ccccc12)C(=O)NCC(c1ccco1)N1CCN(c2ccccc2F)CC1 (centres undefined), CCOC(=O)c1cc2sccc2n1CC(=O)N1CCCc2ccccc21, Cc1ccc2nc(Nc3ccc(Cl)cc3)c3nncn3c2c1, CCC(C)(C)NC(=O)C(c1ccc(OC)cc1)N(Cc1cccs1)C(=O)CCC(=O)Nc1cc(C)on1 (centres undefined)
